In all, about 8,300 sequences were measured (“log2 fold change of degron read counts, EGFP-low vs EGFP+ sorted cells (limma voom), compound-induced degradation”: median about -1.1, highest 2% from about 3.2 on). The full list was thinned out, with the highest values kept by preference.
Target: T1, CRBN, Q96SW2
T1 chain: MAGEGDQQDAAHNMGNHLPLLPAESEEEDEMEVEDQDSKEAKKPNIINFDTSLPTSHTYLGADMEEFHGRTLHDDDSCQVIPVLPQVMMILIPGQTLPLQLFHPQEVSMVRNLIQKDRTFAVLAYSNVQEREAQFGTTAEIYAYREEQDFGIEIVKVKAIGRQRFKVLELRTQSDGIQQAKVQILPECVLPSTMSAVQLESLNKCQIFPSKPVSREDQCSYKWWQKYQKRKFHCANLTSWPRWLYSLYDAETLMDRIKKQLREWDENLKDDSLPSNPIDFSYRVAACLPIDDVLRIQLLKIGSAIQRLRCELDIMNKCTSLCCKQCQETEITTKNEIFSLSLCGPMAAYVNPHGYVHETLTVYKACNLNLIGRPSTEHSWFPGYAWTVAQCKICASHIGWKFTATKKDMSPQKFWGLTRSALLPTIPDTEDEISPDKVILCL
Experiment: log2 fold change of degron read counts, EGFP-low vs EGFP+ sorted cells (limma voom), compound-induced degradation; higher = more compound-induced degradation of the degron-EGFP fusion; degrons are variants of IKZF1/3 zinc finger 2; compound dose not given here
Conditions: Jurkat, 18 h

[1] = compound: compound 19 (5-tert-butyl-thalidomide)
[2] = compound: compound 22 (5-morpholino-thalidomide)
[3] = compound: compound 33 (diphenyl IMiD analogue)
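Also: pooled lentiviral library of zinc finger degron-EGFP fusions in mCherry-positive Jurkat cells, FACS-sorted after compound exposure, with degron abundance counted by next-generation sequencing.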

| Sequence | log2 fold change of degron read counts [1] | log2 fold change of degron read counts [2] | log2 fold change of degron read counts [3] | log2 fold change of degron read counts (compound: thalidomide) |
| --- | --- | --- | --- | --- |
| FACNQCGAFFTQKGNLLRHIKL [46F_47A_49N_50Q_52G_53A_54F_55F_67L_, Q9UKT9] | -1.64 | -2.14 | -1.53 | -2.28 |
| FRCEICGRGFTQKGNLLRHIKL [46F_47R_49E_50I_52G_53R_54G_55F_67L_, Q9UKT9] | -2 | -1.92 | -0.0801 | -0.562 |
| FWCEVCGASFTQKGNLLRHIKL [46F_47W_49E_50V_52G_53A_54S_55F_67L_, Q9UKT9] | 3.77 | 3.54 | 2.67 | 1.37 |
| FKCEVCGASFTQKGNLLRHIKL [46F_47K_49E_50V_52G_53A_54S_55F_67L_, Q9UKT9] | 1.43 | -1.05 | -2 | 0.154 |
| FTCEVCGASFTQKGNLLRHIKL [46F_47T_49E_50V_52G_53A_54S_55F_67L_, Q9UKT9] | 2.27 | 2.96 | 2.53 | 3.12 |
| FDCEVCGASFTQKGNLLRHIKL [46F_47D_49E_50V_52G_53A_54S_55F_67L_, Q9UKT9] | 2.81 | 0.541 | 0.131 | 0.979 |
| FSCEVCGASFTQKGNLLRHIKL [46F_47S_49E_50V_52G_53A_54S_55F_67L_, Q9UKT9] | 3.58 | 2.8 | 2.27 | 1.63 |
| FWCNVCGASFTQKGNLLRHIKL [46F_47W_49N_50V_52G_53A_54S_55F_67L_, Q9UKT9] | 1.46 | 3.01 | 1.08 | -0.303 |
| FECEVCGASFTQKGNLLRHIKL [46F_47E_49E_50V_52G_53A_54S_55F_67L_, Q9UKT9] | 2.09 | -1.03 | 1.48 | 2.32 |
| FCCEVCGASFTQKGNLLRHIKL [46F_47C_49E_50V_52G_53A_54S_55F_67L_, Q9UKT9] | 3.45 | 2.85 | 2.25 | 2.34 |
| FGCEVCGASFTQKGNLLRHIKL [46F_47G_49E_50V_52G_53A_54S_55F_67L_, Q9UKT9] | 3.37 | 2.27 | 1.58 | 0.816 |
| FQCEQCGAAFTQKGNLLRHIKL [46F_47Q_49E_50Q_52G_53A_54A_55F_67L_, Q9UKT9] | -0.398 | 0.724 | 0.313 | 3.01 |
| LTCNQCGFPCTQKGNLLRHIKL [46L_47T_49N_50Q_52G_53F_54P_55C_67L_, Q9UKT9] | -2.43 | -2.96 | -2.54 | -1.71 |
| FTCEVCGAFFTQKGNLLRHIKL [46F_47T_49E_50V_52G_53A_54F_55F_67L_, Q9UKT9] | -0.934 | -0.537 | 0.743 | 0.936 |
| FSCDQCGAMFTQKGNLLRHIKL [46F_47S_49D_50Q_52G_53A_54M_55F_67L_, Q9UKT9] | -1.8 | -2.9 | -1.87 | -2.82 |
| FSCPQCGAAFTQKGNLLRHIKL [46F_47S_49P_50Q_52G_53A_54A_55F_67L_, Q9UKT9] | 0.138 | -0.952 | 1.89 | -0.879 |
| FWCPICGHMFTQKGNLLRHIKL [46F_47W_49P_50I_52G_53H_54M_55F_67L_, Q9UKT9] | -0.107 | -0.117 | 0.131 | -0.274 |
| LHCPICGFMCTQKGNLLRHIKL [46L_47H_49P_50I_52G_53F_54M_55C_67L_, Q9UKT9] | 2.17 | 2.35 | 2.28 | 1.44 |
| FVCEQCGATFTQKGNLLRHIKL [46F_47V_49E_50Q_52G_53A_54T_55F_67L_, Q9UKT9] | -2.6 | -1.48 | 0.0752 | -0.452 |
| FLCNQCGADFTQKGNLLRHIKL [46F_47L_49N_50Q_52G_53A_54D_55F_67L_, Q9UKT9] | -2.76 | -3.21 | -2.79 | -2.29 |
| FYCEICGHEFTQKGNLLRHIKL [46F_47Y_49E_50I_52G_53H_54E_55F_67L_, Q9UKT9] | -2.18 | -2.9 | -1.81 | -2.55 |
| FYCPQCGAFFTQKGNLLRHIKL [46F_47Y_49P_50Q_52G_53A_54F_55F_67L_, Q9UKT9] | 0.239 | 0.269 | 0.837 | -1.07 |
| FLCEVCGASFTQKGNLLRHIKL [46F_47L_49E_50V_52G_53A_54S_55F_67L_, Q9UKT9] | 1.64 | -0.285 | 1.43 | 1.45 |
| FFCEVCGASFTQKGNLLRHIKL [46F_47F_49E_50V_52G_53A_54S_55F_67L_, Q9UKT9] | 3.45 | 3.66 | 2.48 | 1.61 |
| FNCEVCGASFTQKGNLLRHIKL [46F_47N_49E_50V_52G_53A_54S_55F_67L_, Q9UKT9] | 3.22 | 1.38 | 0.489 | 0.435 |
| FICNICGAGFTQKGNLLRHIKL [46F_47I_49N_50I_52G_53A_54G_55F_67L_, Q9UKT9] | -0.991 | 1.17 | 1.13 | 1.71 |
| FTCEICGRFFTQKGNLLRHIKL [46F_47T_49E_50I_52G_53R_54F_55F_67L_, Q9UKT9] | -1.56 | -2.16 | -1.26 | -1.11 |
| FSCPICGHHFTQKGNLLRHIKL [46F_47S_49P_50I_52G_53H_54H_55F_67L_, Q9UKT9] | -1.98 | -2.66 | -2 | -1.93 |
